# An excerpt weighted towards active compounds, which were near 1.8% of everything screened.
# LYPLA2 inh – blocks human lysophospholipase 2, a PME1 counter-screen; O95372; recombinant LYPLA2, FP-Rh probe fluorescence polarization; inhibition, % at 5.9 µM; 320,000 tested, 0.38% active;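 active means inhibition above the screen-wide mean plus 3 SD, limit set per campaign, cut at about 26% in these data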;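 further: 0% = LYPLA2 with DMSO and 100% = wells lacking LYPLA2 enzyme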
# PME-1 inh – blocks human protein phosphatase methylesterase 1. 320,000 tested, 0.53% active. Q9Y570. inhibition, % at 5.9 µM. AID 2130. recombinant PME-1, FP-Rh probe fluorescence polarization;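 active means inhibition above the campaign mean of all compounds plus 3 SD, cut at about 26% in these data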;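 further: competitive labeling of PME-1 active site by serine hydrolase directed probe; 0% = PME-1 with DMSO and 100% = wells lacking PME-1 enzyme; inhibitors block probe labeling so polarization falls and inhibition rises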
# PAD4 inh – inhibitors of human PAD4 | recombinant PAD4, RCA probe fluorescence polarization | inhibition, % at 6.36 µM | 330,000 tested, 0.41% active | AID 485272;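 active means percent inhibition above a cutoff equal to the mean of all tested compounds plus 3 SD, cut at about 15% in these data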;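 further: 0% = PAD4 with RCA probe and DMSO and 100% = probe without PAD4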
# GSTO1 inh – GSTO1 inhibition, counter-screen for RBBP9 inhibitors | P78417 | recombinant GSTO1, activity-based probe fluorescence polarization | inhibition, % at 5.96 µM | 300,000 tested, 1.1% active | AID 1974;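 active means inhibition above the campaign mean inhibition plus 3 SD, cut at about 35% in these data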;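 further: 0% = GSTO1-1 with DMSO and 100% = wells lacking GSTO1-1 enzyme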
# Target sequence (P78417 whole entry, looked up): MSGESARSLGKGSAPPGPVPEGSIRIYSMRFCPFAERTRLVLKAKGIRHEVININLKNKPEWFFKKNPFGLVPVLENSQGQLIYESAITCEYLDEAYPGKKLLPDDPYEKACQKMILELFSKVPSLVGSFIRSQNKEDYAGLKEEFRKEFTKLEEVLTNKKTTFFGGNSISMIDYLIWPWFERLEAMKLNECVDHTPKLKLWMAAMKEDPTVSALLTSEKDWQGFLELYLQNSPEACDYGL
# LYPLA1 inh – blocks human lysophospholipase 1, a PME1 counter-screen; 320,000 tested, 0.16% active; recombinant LYPLA1, FP-Rh probe fluorescence polarization; inhibition, % at 5.9 µM; O75608;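 active means inhibition above the mean of all tested compounds plus 3 SD, set per campaign, cut at about 14% in these data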;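 further: inhibitors block serine hydrolase probe labeling of LYPLA1 so polarization falls; 0% = enzyme with DMSO and 100% = wells lacking LYPLA1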
# Target sequence (O75608 whole entry, looked up): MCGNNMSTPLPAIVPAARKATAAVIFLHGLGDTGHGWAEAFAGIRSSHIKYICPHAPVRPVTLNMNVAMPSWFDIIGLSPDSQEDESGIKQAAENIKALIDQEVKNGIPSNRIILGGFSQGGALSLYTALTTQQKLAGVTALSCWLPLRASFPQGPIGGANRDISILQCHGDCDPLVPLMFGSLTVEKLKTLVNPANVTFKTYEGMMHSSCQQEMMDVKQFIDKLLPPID
# Fam108B counter – counter-screen for RBBP9 inhibitors: inhibitors of mouse Fam108B; 300,000 tested, 0.33% active; recombinant Fam108B, FP-Rh probe fluorescence polarization; AID 1947; inhibition, % at 9.51 µM;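 active means inhibition above the screen mean inhibition plus 3 SD, computed separately per campaign, cut at about 18% in these data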;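 further: inhibitors lower polarization as less probe binds the enzyme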
# GSTO1 confirm – confirmation of human GSTO1 inhibitors | shares compounds with GSTO1 inh | recombinant GSTO1, probe fluorescence polarization | inhibition, % at 5.96 µM | 2,400 tested, 54% active;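 active means inhibition above the primary screen's cutoff, its mean inhibition plus 3 SD, cut at about 35% in these data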;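 further: loss of polarization as inhibitors block binding of rhodamine sulfonate ester activity probe; 0% = GSTO1 with DMSO and 100% = wells lacking GSTO1 enzyme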
# GSTO1 recomb ABPP – GSTO1 (human) inhibition by gel ABPP. shares compounds with GSTO1 inh. recombinant GSTO1, gel ABPP SE-Rh probe fluorescence. inhibition, % at 1 µM. 130 tested, 30% active. AID 463110;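 active means inhibition of the enzyme GSTO1 above about 75%, limit read from the data; inactive means inhibition below that limit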
# PAD4 confirm – confirmation of human PAD4 inhibitors; shares compounds with PAD4 inh; recombinant PAD4, RCA probe fluorescence polarization; inhibition, % at 6.36 µM; 1,200 tested, 28% active;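 active means mean inhibition across replicates above the hit cutoff set by the earlier primary screen, cut at about 15% in these data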;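 further: inhibitors block active-site labeling by the probe so polarization falls; 0% = PAD4 with probe and DMSO and 100% = probe without PAD4 enzyme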
# * marks the source's active call; other numbers are inactive results; x = not tested or not shown.
SMILES,LYPLA2 inh,PME-1 inh,PAD4 inh,GSTO1 inh,LYPLA1 inh,Fam108B counter,GSTO1 confirm,PAD4 confirm,others
Cc1ccc(NC2=C/C(=N\S(=O)(=O)c3cccs3)c3ccccc3C2=O)c(C)c1,14,6,65*,81*,0,19*,89*,56*,
CCOC(=O)c1c(NC(=O)COC(=O)c2ccc([N+](=O)[O-])cc2)sc(C(=O)N(C)C)c1C,5,-5,2,-2,7,0,x,x,
Cc1cc(=O)n(CCCc2ccccc2)[nH]1,-3,0,29*,42*,-3,-4,8,-5,
O=c1ccc(S(=O)(=O)N2CCCC2)cn1Cc1ccc(Cl)cc1Cl,5,4,2,x,3,x,x,x,
O=C1C=C(O)c2cccc(O)c2C1=O,9,14,16*,43*,0,3,40*,4,
CC1=NN(c2ccc(C)cc2)C(=O)/C1=C\c1ccc(Br)s1,-2,5,21*,40*,-2,11,12,40*,
Cc1cccc(NC2=C/C(=N/S(=O)(=O)c3cccs3)c3ccccc3C2=O)c1,7,16,28*,84*,3,17,81*,40*,
O=C(O)/C=C/C(=O)Nc1ccc(O)cc1,14,13,60*,59*,3,0,8,4,
Cc1ccc(C(=O)O/N=C(\N)Cc2cccs2)c(Cl)c1,4,4,0,6,0,0,x,x,
Cc1ccc(NC(=O)CSc2nc(=O)n(CCCN3CCOCC3)c3c2CCCC3)c(C)c1,2,-2,-6,-4,0,2,x,x,
COc1ccc(CNS(=O)(=O)c2ccc3c(c2)NC(=O)C(C)S3)cc1 (stereo unspecified),5,0,-1,16,4,1,x,x,
CCOc1ccc(CCNC(=O)C2CCCN(c3ncnc4c3nc3n4CCCCC3)C2)cc1 (stereo unspecified),2,2,3,5,-1,0,x,x,
CCN(C(=O)C(C)Sc1ccc(S(=O)(=O)N2CCOCC2)cn1)c1ccccc1 (stereo unspecified),-1,5,1,x,1,x,x,x,
COc1ccc2ccc3c(c2c1)N=CC1(O3)N(C)c2ccccc2C1(C)C (stereo unspecified),8,9,59*,90*,0,3,5,6,
Cn1c(N)c(C(=O)COC(=O)/C=C/c2cccc(Cl)c2)c(=O)n(C)c1=O,x,x,-4,x,x,x,x,x,
Cc1cc(C)cc(N(C(=O)c2csnn2)C(C(=O)NC2CCCC2)c2ccccn2)c1 (stereo unspecified),-3,-2,-5,1,0,-1,x,x,
O=C(CN1CCOCC1)N/N=C/c1ccco1,-1,-2,-10,-3,1,-2,x,x,
COc1ccccc1/C=C1/C(=O)N(c2ccccc2)N=C1C,2,-4,48*,46*,-1,1,13,-1,
COc1cccc(C(C[N+](=O)[O-])c2c(C)[nH]n(-c3ccccc3)c2=O)c1 (stereo unspecified),2,6,35*,81*,3,4,4,-1,
O=C(NCc1n[nH]c(=S)n1-c1cccc(Cl)c1)c1ccc(S(=O)(=O)N2CCCC2)cc1,4,0,-1,4,1,0,x,x,
CC(=O)n1cc(N(C(=O)CCl)c2ccc(Cl)cc2)c2ccccc21,2,-4,20*,82*,-2,-2,84*,51*,GSTO1 recomb ABPP=82*
O=C1CCCC(O)=C1N=Nc1cccc(C(=O)O)c1,-1,-13,-13,11,-1,15,x,x,
Cc1[nH]n(-c2ccccc2)c(=O)c1C(c1ccc(C(=O)O)cc1)c1c(C)[nH]n(-c2ccccc2)c1=O,1,4,73*,60*,1,4,18,13,
Cc1[nH]n(-c2ccccc2)c(=O)c1C(c1cccc([N+](=O)[O-])c1)c1c(C)[nH]n(-c2ccccc2)c1=O,0,3,30*,52*,0,9,23,-9,
COc1ccc(-c2[nH]n(-c3ccc([N+](=O)[O-])cc3)c(=O)c2C=NCc2ccc(F)cc2)cc1,1,-1,-1,-4,-1,-6,x,x,

# Source: PubChem
